Data from the supplement of paper PMC6089552.
Screen size: about 3,200 compounds; about 300 (9.4%) showed activity. Many of the other results were omitted from the sample, so actives are more common in it than they were.

Test system: A673/TR/shEF
Assay: cell viability (LOESS-normalised, relative to median of negative controls) (log2 ratio); higher = more viable cells (less compound effect), active = hit call of the paper (over 3 MAD below the median)
Conditions: treatment time: 72 h
Summary of the method: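 For three days, A673/TR/shEF Ewing sarcoma cells in 384-well plates (1,500 per well) were treated with library compounds at two or more concentrations or with DMSO controls, after doxycycline had been added or withheld 24 h beforehand to induce EWS-FLI1 shRNA knockdown. Viability was read by CellTiter-Glo luminescence on an Envision reader. The data were LOESS-corrected per plate, divided by the median of negative controls and log2-transformed.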

[1] = 0.25 µM, library screen: screen1, EWS-FLI1 expression: high (no doxycycline)
[2] = 0.25 µM, library screen: screen1, EWS-FLI1 expression: low (doxycycline-induced shRNA knockdown)
[3] = 2.5 µM, library screen: screen1, EWS-FLI1 expression: high (no doxycycline)
[4] = 2.5 µM, library screen: screen1, EWS-FLI1 expression: low (doxycycline-induced shRNA knockdown)
[5] = 0.25 µM, library screen: screen2, EWS-FLI1 expression: high (no doxycycline)
[6] = 0.25 µM, library screen: screen2, EWS-FLI1 expression: low (doxycycline-induced shRNA knockdown)
[7] = 2.5 µM, library screen: screen2, EWS-FLI1 expression: high (no doxycycline)
[8] = 2.5 µM, library screen: screen2, EWS-FLI1 expression: low (doxycycline-induced shRNA knockdown)
[9] = 0.025 µM, library screen: screen2, EWS-FLI1 expression: high (no doxycycline)
[10] = 0.025 µM, library screen: screen2, EWS-FLI1 expression: low (doxycycline-induced shRNA knockdown)
[11] = 25 µM, library screen: screen2, EWS-FLI1 expression: high (no doxycycline)
[12] = 25 µM, library screen: screen2, EWS-FLI1 expression: low (doxycycline-induced shRNA knockdown)
[13] = 0.025 µM, library screen: screen1, EWS-FLI1 expression: high (no doxycycline)
[14] = 0.025 µM, library screen: screen1, EWS-FLI1 expression: low (doxycycline-induced shRNA knockdown)
[15] = 25 µM, library screen: screen1, EWS-FLI1 expression: high (no doxycycline)
[16] = 25 µM, library screen: screen1, EWS-FLI1 expression: low (doxycycline-induced shRNA knockdown)
[17] = 0.103 µM, library screen: screen3, EWS-FLI1 expression: high (no doxycycline)
[18] = 0.103 µM, library screen: screen3, EWS-FLI1 expression: low (doxycycline-induced shRNA knockdown)
[19] = 0.308 µM, library screen: screen3, EWS-FLI1 expression: high (no doxycycline)
[20] = 0.308 µM, library screen: screen3, EWS-FLI1 expression: low (doxycycline-induced shRNA knockdown)
[21] = 0.926 µM, library screen: screen3, EWS-FLI1 expression: high (no doxycycline)
[22] = 0.926 µM, library screen: screen3, EWS-FLI1 expression: low (doxycycline-induced shRNA knockdown)
[23] = 2.8 µM, library screen: screen3, EWS-FLI1 expression: high (no doxycycline)
[24] = 2.8 µM, library screen: screen3, EWS-FLI1 expression: low (doxycycline-induced shRNA knockdown)
[25] = 8.3 µM, library screen: screen3, EWS-FLI1 expression: high (no doxycycline)
[26] = 8.3 µM, library screen: screen3, EWS-FLI1 expression: low (doxycycline-induced shRNA knockdown)
[27] = 25 µM, library screen: screen3, EWS-FLI1 expression: high (no doxycycline)
[28] = 25 µM, library screen: screen3, EWS-FLI1 expression: low (doxycycline-induced shRNA knockdown)

Measured: cell viability (log2)

CN=C1CN(O)C(c2ccccc2)=c2cc(Cl)ccc2=N1
inactive: [1] 0.0853 | [2] 0.0654 | [3] 0.0997 | [4] 0.0898

CCN1C[C@]2(C)CC[C@H](OC)[C@@]34C1[C@]1(OCO[C@@]15C[C@H](OC)[C@H]1C[C@]3(O)[C@@H]5[C@H]1OC)[C@@H](OC(C)=O)[C@H]24
inactive: [1] 0.0895 | [2] 0.0208 | [3] 0.12 | [4] 0.0444

C=CCN1CC[C@]23c4c5ccc(O)c4O[C@@H]2/C(=N/N=C2\CC[C@@]4(O)C6Cc7ccc(O)c8c7[C@@]4(CCN6CC=C)[C@@H]2O8)CC[C@@]3(O)C1C5
inactive: [5] 0.27 | [6] 0.119 | [7] 0.0736 | [8] 0.0511

S=C=NCc1ccccc1
inactive: [1] 0.0421 | [2] 0.0817 | [3] 0.0546 | [4] 0.123

CCOP(=S)(OCC)Oc1ccc2c(C)c(Cl)c(=O)oc2c1
inactive: [1] -0.0154 | [2] -0.0116 | [3] 0.000589 | [4] -0.0198

COc1c2c(cc3c1OCO3)CC[N+](C)=C2
inactive: [1] 0.122 | [2] 0.157 | [3] 0.0941 | [4] 0.18

COc1ccc(C(=O)OC2CCC3(C)C4CCC5[C@]6(O)C[C@H](O)[C@@]7(O)C(CN8CC(C)CCC8[C@@]7(C)O)[C@]6(O)C[C@@]53O[C@]24O)cc1OC (stereo partly drawn)
inactive: [1] 0.0564 | [2] 0.0531 | [3] 0.0896 | [4] 0.133

S=C=Nc1cccc(C2(N3CCCCC3)CCCCC2)c1
inactive: [5] 0.168 | [6] 0.105 | [7] 0.16 | [8] 0.118

NCCCP(=O)(O)O
inactive: [5] 0.138 | [6] 0.0766 | [7] 0.114 | [8] 0.116

O=C1C=CC(=O)c2c(O)cccc21
active: [11] -0.0924 | [12] -0.0926
inactive: [9] 0.123 | [10] 0.0947 | [1] 0.185 | [2] 0.0663 | [5] 0.0843 | [6] 0.00401 | [3] 0.153 | [4] 0.0956 | [7] 0.273 | [8] 0.125

CCCCCCC(C)(C)c1ccc([C@H]2C[C@@H](O)CC[C@H]2CCCO)c(O)c1
inactive: [5] 0.0289 | [6] 0.103 | [7] 0.129 | [8] 0.122

CCc1cccc(C)c1N(C(=O)CCl)C(C)COC (stereo not drawn)
inactive: [1] 0.0561 | [2] 0.0711 | [3] 0.0898 | [4] 0.0634

CCCC(C)(COC(N)=O)COC(=O)NC(C)C (stereo not drawn)
inactive: [1] 0.0415 | [2] 0.112 | [5] 0.196 | [6] 0.0672 | [3] 0.137 | [4] 0.151 | [8] 0.121
active: [7] -0.0715

C[N+]1=Cc2cc3c(cc2CC1)OCO3
inactive: [1] 0.0752 | [2] 0.0244 | [3] 0.15 | [4] 0.0111

COc1ccc([C@H]2Oc3c(I)c(OC)cc(OC)c3C[C@@H]2O)cc1OC
inactive: [1] -0.0318 | [2] 0.027 | [3] 0.0859 | [4] 0.059

N#C/C(=C\c1ccc(O)cc1)C(=O)O
inactive: [1] 0.0465 | [2] 0.0904 | [3] 0.146 | [4] 0.0788

C[C@@H](N)Cc1cnc[nH]1
inactive: [5] 0.0946 | [6] 0.0207 | [7] 0.146 | [8] 0.00233

OC[C@H]1O[C@@H](n2cnc3cc(Cl)c(Cl)cc32)[C@H](O)[C@@H]1O
inactive: [13] 0.182 | [14] -0.067 | [1] 0.227 | [2] 0.0134 | [4] 0.128 | [16] 0.0669
active: [3] -0.183 | [15] -0.16

Cc1cc([C@@H]2CCCN2C)on1
inactive: [5] 0.0967 | [6] 0.135 | [7] 0.0205 | [8] 0.0708

CN1CC[C@]2(CCN3CCc4c(oc5ccccc45)[C@@H]3C2)N(C)C1=O
inactive: [5] 0.195 | [6] 0.0926 | [7] 0.114 | [8] 0.114

CCCCN(CC)c1c([N+](=O)[O-])cc(C(F)(F)F)cc1[N+](=O)[O-]
inactive: [1] 0.116 | [2] 0.132 | [3] 0.0478 | [4] 0.194

ClC1=C(Cl)C2(Cl)C3C(Cl)C=CC3C1(Cl)C2(Cl)Cl (stereo not drawn)
inactive: [1] 0.152 | [2] 0.0412 | [3] 0.0862 | [4] 0.0598

CC(C)N1C(=O)c2ccccc2NS1(=O)=O
inactive: [1] 0.113 | [2] 0.086 | [3] 0.0391 | [4] 0.0775

C/C=C(/C)C(=O)O[C@H]1C(C)=C2[C@H]([C@@H]1OC(=O)CCCCCCC)[C@@](C)(OC(C)=O)C[C@H](OC(=O)CCC)[C@@]1(O)[C@H]2OC(=O)[C@@]1(C)O
active: [5] -3.16 | [6] -2.76 | [7] -3.49 | [8] -2.81

CN1C(=O)CN=C(c2ccccc2)c2cc(Cl)ccc21
inactive: [1] 0.0871 | [2] 0.0866 | [3] 0.123 | [4] 0.0545

C[C@]12CC[C@H]3[C@@H](CCC4=CC(=O)CC[C@@]43C)[C@@H]1CC[C@@H]2O
inactive: [1] 0.0751 | [2] -0.0159 | [3] 0.0937 | [4] -0.0498

O=c1cccc2n1CC1CC2CN2CCCCC12 (stereo not drawn)
inactive: [1] 0.16 | [2] 0.0123 | [3] 0.153 | [4] 0.0958

NCCc1cc(O)c(O)cc1O
inactive: [1] 0.0637 | [2] 0.155 | [3] 0.144 | [4] 0.129

CC(=O)OCC1=C(C(=O)O)N2C(=O)[C@@H](NC(=O)CCC[C@@H](N)C(=O)O)[C@H]2SC1
inactive: [5] 0.263 | [6] 0.114 | [7] 0.155 | [8] 0.174

CC[C@@]1(O)C(=O)OCc2c1cc1n(c2=O)Cc2cc3ccccc3nc2-1
inactive: [9] -0.0654 | [10] 0.049 | [18] -0.0714
active: [17] -1.01 | [1] -2.18 | [2] -0.586 | [5] -2.99 | [6] -0.42 | [19] -2.37 | [20] -0.543 | [21] -3.61 | [22] -0.88 | [3] -1.57 | [4] -0.388 | [7] -3.53 | [8] -0.945 | [23] -4.24 | [24] -1.16 | [25] -4.26 | [26] -1.3 | [11] -4.09 | [12] -1.25 | [27] -4.26 | [28] -2.33

C[C@]12CCC(=O)C=C1C=CC1C2CC[C@@]2(C)C1CC[C@@]2(O)CCC(=O)O (stereo partly drawn)
inactive: [1] 0.0813 | [2] -0.0168 | [3] 0.15 | [4] -0.00183

N[C@@H](Cc1ccc(N(CCCl)CCCl)cc1)C(=O)O
inactive: [1] 0.0874 | [2] 0.0161 | [5] 0.175 | [6] 0.17 | [3] 0.00755 | [4] 0.0488 | [7] 0.22 | [8] 0.172

O=C(O)CCCc1ccc(N(CCCl)CCCl)cc1
inactive: [9] 0.0942 | [10] 0.0711 | [1] 0.0971 | [2] 0.0808 | [5] 0.12 | [6] 0.0418 | [3] 0.142 | [4] 0.131 | [7] 0.101 | [8] 0.11 | [12] 0.0238
active: [11] -0.0762

Cn1c(CCCC(=O)O)nc2cc(N(CCCl)CCCl)ccc21
inactive: [17] 0.058 | [18] 0.0297 | [19] -0.00941 | [20] 0.026 | [21] -0.00645 | [22] 0.00947 | [23] -0.0453 | [24] -0.00369 | [25] 0.00708 | [26] 0.0974 | [27] -0.0533 | [28] 0.0463

CC(=O)CC1CCCCN1 (stereo not drawn)
inactive: [1] 0.0906 | [2] -0.00634 | [3] 0.0756 | [4] -0.083

CC(=O)O[C@@H]1CC2C(C)(C)[C@H](O)C=C[C@]2(C)C2CC[C@]3(C)C(=CC(=O)O[C@H]3c3ccoc3)[C@@]21C (stereo partly drawn)
inactive: [1] 0.113 | [2] 0.0781 | [3] 0.222 | [4] 0.195

CCc1cccc(CC)c1N(COC)C(=O)CCl
inactive: [1] 0.0413 | [2] -0.00378 | [3] 0.0617 | [4] 0.0338

CC1(C)[C@H](C(=O)O[C@H](C#N)c2cccc(Oc3ccccc3)c2)[C@@H]1C=C(Br)Br
inactive: [13] 0.0513 | [14] -0.0407 | [1] 0.047 | [2] 0.086 | [3] 0.112 | [4] 0.12 | [15] -0.0163 | [16] 0.0977

CC(C)C(C(=O)OC(C#N)c1cccc(Oc2ccccc2)c1)c1ccc(Cl)cc1 (stereo not drawn)
inactive: [13] 0.0912 | [14] 0.0926 | [1] 0.0365 | [2] 0.00166 | [3] 0.0694 | [4] 0.0411 | [15] 0.0435 | [16] 0.0476

CC1(C)C(C=C(Cl)Cl)C1C(=O)OC(C#N)c1cccc(Oc2ccccc2)c1 (stereo not drawn)
inactive: [13] 0.0827 | [14] 0.0478 | [1] 0.102 | [2] -0.0402 | [3] 0.0354 | [4] -0.0899
active: [15] -0.287 | [16] -0.665
